Experimental findings from the supplement of paper PMC7411054 are described below.

Where a name gives a salt, the structure may show the parent alone.

The test system of this experiment is A549-TP53BP1-CLTA. Description: phenotypically active (imaging signature differs from DMSO and reproducible) at any of 0.3-9 uM (binary (1 = active, 0 = inactive)); higher = active. To be noted: treatment time: 24 h. The gist of the method:
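Four wells per concentration (0.3, 1, 3 or 9 µM) were treated for 24 h in each of fifteen gene-edited reporter lines from A549, HepG2 and WPMY1 cells, then imaged live. After normalising live-cell features to solvent control wells, deviation was defined as ≥3 of 4 wells lying past the 95th percentile of control Euclidean distances. Reproducibility was defined as a median replicate Pearson correlation above the 95th percentile of non-replicates. Both had to hold for phenotypic activity.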
Turning to `O=C1c2c(O)cccc2Cc2cccc(O)c21` [anthralin], the phenotypically active was 0 (inactive).
`COc1cc2c(cc1OC)-c1c/c(=N/c3c(C)cc(C)cc3C)n(C)c(=O)n1CC2` [Trequinsin hydrochloride]: the phenotypically active is 0 (inactive).
Under `O=C(Nc1ccncc1)c1cc([N+](=O)[O-])ccc1Cl` stands 1 (active).
`Nc1ncnc2c1c(-c1ccc(Oc3ccccc3)cc1)nn2C1CCCC1`: the phenotypically active was 0 (inactive).
Take `O=C(Nc1ccc(CN2CCOCC2)cc1)c1ccc(-c2cccc(Cl)c2)o1`: the phenotypically active is 0 (inactive).
Consider `O=C(/C=C/c1ccc2ccccc2n1)c1ccncc1`, for which the phenotypically active was 0 (inactive).
The result for `CNCC[C@H](Oc1cccc2ccccc12)c1cccs1` [duloxetine] reads 0 (inactive); that for `CNC(=O)c1cc(Oc2ccc(NC(=O)Nc3ccc(Cl)c(C(F)(F)F)c3)c(F)c2)ccn1` [regorafenib], 1 (active).
`NC(=O)[C@@H](CCC(F)(F)F)N(Cc1ccc(-c2ncon2)cc1F)S(=O)(=O)c1ccc(Cl)cc1` [avagacestat]: the phenotypically active was 0 (inactive).
As to `CCC(C)(C)C(=O)O[C@H]1C[C@@H](C)C=C2C=C[C@H](C)[C@H](CC[C@@H]3C[C@@H](O)CC(=O)O3)[C@H]21` [Simvastatin], the phenotypically active was 1 (active).
For `Nc1cc(N)c(N)cc1N` [FAK Inhibitor 14], the phenotypically active is 0 (inactive).
On to `Cc1ccc(S(=O)(=O)c2ccc([N+](=O)[O-])o2)cc1`, for which the phenotypically active is 0 (inactive).
`Fc1ccccc1Nc1nc2nonc2nc1Nc1ccccc1F`: the phenotypically active is 0 (inactive).
For the compound `Cc1ccc(O)c([C@H](CCN(C(C)C)C(C)C)c2ccccc2)c1` [Tolterodine L-tartrate], the phenotypically active is 0 (inactive).
